# Assay results as given in PubChem BioAssay AID1159580 (chemical genetic matrix, 2015).
# Among all 5,500 compounds or so, about 2,000 (36%) were called active. Another 18% or so got no clear call; they are omitted. This is one part of the list. Values without a mark were called inactive. Rule as the data show it: active = normalized growth mostly below about 0.91 (no sharp cut-off); inconclusive = no clear call, values can overlap the other calls; inactive = mostly above about 0.92.
# Assay: chemical genetic growth profiling, strain panel (AID 1159580);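 also: tested at 20 µM; growth read once vehicle control cultures reached saturation at 30 °C; 1 = growth at the plate median or of vehicle wells; lower values mean less growth of the strain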
# Settings: S. cerevisiae deletion strains, growth OD
smiles,measurement,setting,value
COc1ccc(-c2c(C)nc3ccc(Cl)cc3c2-c2ccccc2)cc1OC,normalized growth,"locus YAL013W, strain DEP1, stronger effect = lower value",0.91 (active)
same,normalized growth,"locus YBR229C, strain ROT2, stronger effect = lower value",0.937
same,normalized growth,"locus YDL101C, strain DUN1, stronger effect = lower value",0.945
same,normalized growth,"locus YDL134C, strain PPH21, stronger effect = lower value",0.914 (active)
same,normalized growth,"locus YDR150W, strain NUM1, stronger effect = lower value",0.861
same,normalized growth,"locus YEL061C, strain CIN8, stronger effect = lower value",0.949
same,normalized growth,"locus YGR078C, strain PAC10, stronger effect = lower value",0.935
same,normalized growth,"locus YHR030C, strain SLT2, stronger effect = lower value",0.759
same,normalized growth,"locus YHR087W, strain rtc3, stronger effect = lower value",0.913
same,normalized growth,"locus YJR043C, strain POL32, stronger effect = lower value",0.977
same,normalized growth,"locus YJR075W, strain HOC1, stronger effect = lower value",0.819 (active)
same,normalized growth,"locus YKL190W, strain CNB1, stronger effect = lower value",0.98
same,normalized growth,"locus YLR039C, strain RIC1, stronger effect = lower value",0.821
same,normalized growth,"locus YLR058C, strain SHM2 (second series), stronger effect = lower value",0.986
same,normalized growth,"locus YLR085C, strain ARP6, stronger effect = lower value",0.785
same,normalized growth,"locus YLR262C, strain YPT6, stronger effect = lower value",0.948
same,normalized growth,"locus YML094W, strain GIM5, stronger effect = lower value",0.933
same,normalized growth,"locus YMR219W, strain ESC1, stronger effect = lower value",0.947
same,normalized growth,"locus YMR307W, strain GAS1, stronger effect = lower value",0.546 (active)
same,normalized growth,"locus YNL128W, strain TEP1, stronger effect = lower value",1.01
same,normalized growth,"locus YNL153C, strain GIM3, stronger effect = lower value",0.972
same,normalized growth,"locus YNL298W, strain CLA4 (second series), stronger effect = lower value",1
same,normalized growth,"locus YNL322C, strain KRE1, stronger effect = lower value",0.98
same,normalized growth,"locus YNR030W, strain Alg12, stronger effect = lower value",0.889
same,normalized growth,"locus YOL006C, strain TOP1, stronger effect = lower value",0.817
same,normalized growth,"locus YPL055C, strain LGE1, stronger effect = lower value",0.798
same,normalized growth,"locus YPL241C, strain CIN2, stronger effect = lower value",0.85 (active)
same,normalized growth,"locus YPR135W, strain CTF4, stronger effect = lower value",0.754
